Assay outcomes (PubChem BioAssay)
Sampled rows, rich in hits. Any-hit rate of the full collection: about 2.2%.
FUS yeast rescue: suppressors of FUS proteinopathy in yeast; Potency, µM (highest dose often 76.6 µM), actives largely listed as activators; AID 1347120; S. cerevisiae FUS-expressing, growth rescue, OD600, 24 h; hit rate 0.24% among 390,000;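 also: plate controls were DMSO vehicle for no effect and reference control for full effect; nearly all actives have a fitted effect of over 55% in size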
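Galactose (2%) drives FUS expression in yeast precultured in raffinose; seeding density OD 0.005. Test compounds incubated 24hr at 30C and 99% humidity before absorbance at 600 nm was measured.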
Mito fusion yeast: inhibitors of mitochondrial division or activators of mitochondrial fusion; Potency, µM (highest dose often 46.1 µM), for the others: top-dose growth rescue (activation), usual class: activators; S. cerevisiae fusion-defective mutant growth rescue, CellTiterGlo 48 h; hit rate 0.23% among 320,000; also: % of control where 0% means no effect; nearly all actives have a fitted effect of over 45% in size
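Luminescent cell viability in 1536-well qHTS format served as the measure of rescued growth in ts fusion-mutant S. cerevisiae cultured on non-fermentable YPEG for 48 hours at 37C.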
Abeta yeast res: A-beta toxicity reversal in yeast; AID 1347071; hit rate 0.063% among 410,000; yeast expressing A-beta42, growth rescue, OD600, 48 h; response scale: 0% DMSO, 100% iron-clioquinol control; Potency, µM (titrated, usually from 46.1 µM), most hits filed as activators; also: nearly all actives have a fitted effect of over 55% in size
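Yeast growth medium received pinned compounds, then yeast cells expressing toxic A-beta were added; plates incubated at 30 C for 48 hr. Growth read as absorbance at 600 nm, normalized to DMSO and equimolar FeCl3 plus clioquinol controls.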
aSyn yeast inh: alpha-synuclein toxicity inhibition in yeast. Yeast expressing alpha-synuclein, growth rescue, BacTiter-Glo, 24 h. Potency, µM (series often up to 46.1 µM), inactives show top-dose growth rescue (activation), usual class: activators. hit rate 0.14% among 370,000. AID 652106; also: % of control where 0% means no effect; nearly all actives have a fitted effect of over 65% in size
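Galactose-induced alpha-syn yeast (OD600=0.02, raffinose-pregrown) + pinned cpd, 24 hr, 30 deg C; growth by BacTiter-Glo luminescence. Growth restoration scores as activation.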
TDP-43 yeast inh: inhibitors of TDP-43 toxicity in yeast; TDP-43 expressing yeast growth rescue, BacTiter-Glo, 24 h; Potency, µM (series often up to 46.1 µM), without a hit: at the highest dose growth rescue (activation), actives largely listed as activators; hit rate 1.8% among 410,000; AID 652104; also: % of control where 0% means no effect; nearly all actives have a fitted effect of over 50% in size
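Cell-based yeast growth screen: TDP-43 expression induced in galactose, inoculum OD600=0.02 after raffinose pregrowth to mid-log. Read-out BacTiter-Glo luminescence at 24 hr, 30 deg C; inhibition of toxicity seen as signal increase.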
An asterisk follows results filed as active; i = inactive; ? = inconclusive; . = no result shown. Calls follow the shape of the dose curve; as a rule, active = well fitted curve in the direction sought with a large enough effect; inconclusive = small, poorly fitted or top-dose-only effect, or another doubt; inactive = no such curve, though single readings can be large; an effect the other way counts as inactive or inconclusive. Potency is read from the fitted curve at half-maximal effect.

SMILES	FUS yeast rescue	Mito fusion yeast	Abeta yeast res	aSyn yeast inh	TDP-43 yeast inh
Cc1ccc(-c2nnc(SCC(=O)Nc3ccc(OCc4ccccc4)cc3)n2-c2ccc(Cl)cc2)cc1	i	.	.	.	.
CC(Cc1ccc(O)c(O)c1)C(C)Cc1ccc(O)c(O)c1 (stereo not drawn)	i	.	i	12.9%	?
COc1ccc(N2C(=O)CC(Sc3n[nH]c(-c4ccccc4)n3)C2=O)cc1 (stereo not drawn)	i	-0.2%	i	-7.6%	2µM*
CC(=O)c1ccc(NC(=O)CN2CCN(c3ncccn3)CC2)cc1	i	-7.2%	i	-11.3%	-2.2%
Cc1ccc(Cl)cc1N1CCN(C(=O)c2cc(S(=O)(=O)N3CCCCC3)cn2C)CC1	i	.	i	13.6%	4.4%
CCN1C(=O)CSC1=Nc1ccc(Cl)c(Cl)c1	i	7.4%	i	-17.0%	12.6µM*
N#CCC[C@@H]1CC[C@]2(CCCN(C(=O)c3ccco3)C2)O1	i	.	.	.	.
CCCNC(=O)c1sc2c(c1C(=O)Nc1ccccn1)CCCC2	i	?	i	12.9%	?
O=[N+]([O-])c1nn(-c2ccc3c(c2)OCCO3)n(O)c1=Nc1ccc(Cl)cc1	i	10.8%	i	-18.4%	14.2%
COC(=O)[C@]12C[C@H](CC(=O)N3CCC(c4ccccc4)CC3)C(=O)N(Cc3cccc4ccccc34)C1=C[C@H](COCc1ccccc1)O[C@@H]2C	i	.	.	.	.
FC(F)(F)c1ccc2c(c1)nc1n2CCCC1	i	-8.9%	i	-21.0%	-6.7%
O=C(OCc1cn(Cc2cccc(F)c2)nn1)N1CCCCC1	i	.	.	.	.
O=C(Nc1ccccc1)Nc1cccc2cccnc12	i	17.9%	i	-8.7%	7.08µM*
CC(=O)N1c2ccc(S(=O)(=O)NCCC(=O)N3CCCC(C)C3)cc2CC1C (stereo not drawn)	i	11.2µM*	i	4.9%	?
N#Cc1ccc(C(C(=O)Nc2ccc3c(c2)OCCO3)n2c(=O)c(-c3ccco3)nc3ccccc32)cc1 (stereo not drawn)	6.31µM*	.	i	?	25.4%
O/N=C/c1ccc(OCc2ccccc2)c(Cl)c1	i	22.4µM*	i	-5.3%	22.4µM*
COc1cccc(CNC(=O)c2ccc3c(c2)nc2n3CCC(C)C2)c1 (stereo not drawn)	i	.	i	.	20.2%
COc1cccc(CNC(=O)CCSCc2ccccc2F)c1	i	-7.6%	i	6.3%	14.1µM*
O=S(=O)(Nc1ccc(C(O)(C(F)(F)F)C(F)(F)F)cc1)c1cccc2ccccc12	i	.	i	-16.0%	35.5µM*
Cc1ccc2nc3c(cc2c1)c(NC(=O)C(C)(C)C)nn3CC(C)C	i	17.3%	i	-16.2%	5.8%
CCC(CC)C(=O)Nc1cc(-c2cccc(C)c2)nn1-c1ccccc1	i	.	i	.	12.6µM*
Cc1ccc(-n2nnnc2-c2cccnc2)cc1	i	3.3%	i	-6.7%	16.1%
CCc1ccc(C(C)NC(=S)NCc2ccc(F)cc2)cc1 (stereo not drawn)	i	-9.7%	4.47µM*	-9.4%	26.6%
NC(N)=NC(N)=Nc1ccc2ccccc2c1	i	31.6µM*	i	3.1%	-0.7%
CC1(Cc2ccccc2Cl)C(=O)Nc2c(Cl)ccc(Cl)c21 (stereo not drawn)	i	.	i	12.6µM*	31.6µM*
O=C(OC12CCCN(C1)/C(=C/c1cccc(Cl)c1)C2)c1ccco1 (stereo not drawn)	i	.	.	.	.
O=C1NC(=O)/C(=C/c2cc3c(cc2Br)OCO3)S1	i	30.9%	i	-11.6%	-30.6%
COc1cc(C(=O)OC2CCOC2=O)cc(Cl)c1OC (stereo not drawn)	i	1.8%	i	8.2%	7.6%
OC(c1ccc(F)c(F)c1)c1nc(-c2csc3ccccc23)cs1 (stereo not drawn)	i	.	i	-59.3%	15.8µM*
O=C(c1ccccc1)N1CCN(C(=O)N2CCOCC2)CC1	i	-0.5%	i	-7.7%	17.5%
